Assay outcomes: PubChem, National Center for Advancing Translational Sciences (NCATS)
Shown are actives, neighbours in structure and some others; about 2.5% of the full set was active somewhere.
Cruzain noTriton = blocks cruzain activity in detergent-free assay | P25779 | purified cruzain, Z-FR-AMC fluorescence, no detergent | Potency, µM, for the others: max response, negative = inhibition, most hits filed as inhibitors | 200,000 compounds, 2.3% hits | AID 1476;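 also: plate controls were enzyme without inhibitor for no effect and buffer without enzyme for full effect; nearly all actives have a fitted effect of over 40% in size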
Target sequence (P25779 123-467 limits assumed): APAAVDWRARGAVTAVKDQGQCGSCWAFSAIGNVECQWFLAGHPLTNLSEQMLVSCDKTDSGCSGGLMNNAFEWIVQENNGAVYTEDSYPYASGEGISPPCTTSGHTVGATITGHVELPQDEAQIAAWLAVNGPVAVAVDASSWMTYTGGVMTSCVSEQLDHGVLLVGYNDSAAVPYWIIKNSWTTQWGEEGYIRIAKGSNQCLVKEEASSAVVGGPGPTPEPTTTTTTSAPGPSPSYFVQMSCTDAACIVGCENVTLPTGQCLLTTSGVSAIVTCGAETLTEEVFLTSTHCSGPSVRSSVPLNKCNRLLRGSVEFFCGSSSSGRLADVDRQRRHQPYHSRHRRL
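Purified cruzain at 1.5 nM, pre-incubated 15 min with compound at room temperature in 100 mM sodium acetate pH 5.5, 5 mM DTT, 0.00005% Triton X-100. Reaction started with 2 uM Z-FR-AMC; AMC fluorescence increase over 60 s gives rate.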
Cruzain inh Det = blocks cruzain activity in presence of Triton detergent | P25779 | 200,000 compounds, 0.43% hits | Potency, µM, without a hit: max response, negative = inhibition, most hits filed as inhibitors | AID 1478 | purified cruzain, Z-FR-AMC fluorescence, 0.01% Triton;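 also: plate controls were neutral wells for no effect and buffer without enzyme for full effect; nearly all actives have a fitted effect of over 40% in size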
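15 min RT preincubation of 1.5 nM cruzain with compound, then 2 uM Z-FR-AMC added; kinetic AMC fluorescence, 60 s delta. Triton X-100 0.01%, pH 5.5.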
Numbers without * were called inactive; ? = inconclusive. Calls follow the shape of the dose curve; as a rule, active = well fitted curve in the direction sought with a large enough effect; inconclusive = small, poorly fitted or top-dose-only effect, or another doubt; inactive = no such curve, though single readings can be large; an effect the other way counts as inactive or inconclusive. Potency is read from the fitted curve at half-maximal effect.

SMILES	Cruzain noTriton	Cruzain inh Det
CC1=C(c2ccc(C)cc2)S(=O)(=O)N(Cc2ccc(C(=O)NCc3ccccc3)cc2)C1=O	?	-5%
Cc1ccc(N2C(=O)C(CC(=O)Nc3cccc(F)c3)N(CCc3ccccc3F)C2=O)cc1 (stereo unspecified)	0%	-8%
CCOc1ccc(NC(=O)c2ccc(CN3C(=O)C(C)=C(c4ccc(C)cc4)S3(=O)=O)cc2)cc1	-1%	-1%
COc1ccc2c(c1)O[C@@H](c1cccc(C(F)(F)F)c1)[C@H](OC(=O)N[C@H](C)C1CCCCC1)C2=O	-1%	-1%
Cn1c(N/N=C/c2cc3ccccc3nc2Cl)nc2ccccc21	6%	-4%
FC(F)Sc1ccc(NC(=S)NC2CCC(NC(=S)Nc3ccc(SC(F)F)cc3)CC2)cc1 (stereo unspecified)	16µM*	2%
COc1ccccc1N1CCN(C(=O)CN2C(=O)COc3ccc(S(=O)(=O)N4CCOCC4)cc32)CC1	?	-2%
CC(C)Oc1ccc(C(=O)N2CCC(c3nc4ccccc4o3)CC2)cc1	13%	-4%
COc1cc2nc(SCc3ccc(C(F)(F)F)cc3)n(Cc3cccs3)c(=N)c2cc1OC	?	-1%
COc1ncc2ncc(=O)n(CCC#N)c2n1	4%	-2%
CC1CC(C)CN(c2ccc(C(=O)OCC(=O)NC3CCCc4ccccc43)cc2[N+](=O)[O-])C1 (stereo unspecified)	?	1%
CCc1nnc(NC(=O)CSc2nc(-c3ccccc3)cc(-c3ccc(OC)cc3)c2C#N)s1	13µM*	-3%
CCC1=C2CC[C@H]3C(=O)NC(=O)[C@H]3[C@H]2[C@@]2(Cc3ccccc3)C(=NCC3CC3)OC(=O)N2C1=O	-4%	-3%
COc1cccc(Nc2ncc3nc(-c4cccs4)c(=O)n(Cc4cccs4)c3n2)c1	5µM*	2%
CN(C)S(=O)(=O)c1ccc(C(=O)Nc2nnc(SCc3cccc4ccccc34)s2)cc1	?	0%
O=C(Nc1ccccc1-c1nc2ccccc2[nH]1)c1ccc(S(=O)(=O)N2CCCCC2)cc1	10µM*	-4%
CCOC(=O)Cc1cc(=O)n(-c2nc3ccccc3s2)[nH]1	?	18µM*
O=C(NNC(=O)c1cc(-c2ccccc2)nc2ccccc12)Nc1cccc(Cl)c1	20µM*	0%
NC(=O)c1c(NC(NC(=O)c2ccco2)C(=O)c2ccc(Cl)cc2)sc2c1CCCC2 (stereo unspecified)	-15%	-12%
CCN1CCN(c2oc(-c3ccc(COc4ccc(C)cc4)o3)nc2C#N)CC1	6%	-7%
Cc1ccc(Cl)cc1N1CCN(S(=O)(=O)c2ccc3[nH]c4c(c3c2)CCCCC4)CC1	5µM*	0%
CCOc1cccc(CC(=O)N2CCc3c([nH]c4ccccc34)C2c2ccc(Cl)cc2)c1OCC (stereo unspecified)	20µM*	3%
COc1ccccc1-c1nn2c(-c3ccccc3Cl)nnc2s1	-16%	1%
O=C(COC(=O)CNC(=O)C1CCCCC1)Nc1ccc(Cl)cn1	6.3µM*	6.3µM*
Cc1cccc(-c2nc(SCCCOc3ccccc3Cl)n3[nH]c(=O)cc3n2)c1	16µM*	3%
SMILES	Cruzain noTriton	Cruzain inh Det
CCC(Sc1nc2cc3c(cc2c(=O)n1CCCCCC(=O)NCc1ccc2c(c1)OCO2)OCO3)C(=O)NCCCOC (stereo unspecified)	14%	4%
CCCCN(CCCC)CC(O)Cn1cc(/C=C/C(=O)c2ccccc2)c2ccccc21 (stereo unspecified)	-1%	-7%
O=C1OC(=O)c2ccccc21	-7%	3%
O=C(CSc1nnc(-c2ccccc2)c(-c2ccccc2)n1)Nc1ncc(Cl)cc1Cl	32µM*	-11%
Cc1ccc(CNC(=O)c2oc3c(c2C)-c2nn(Cc4ccc(Cl)cc4)cc2CC3)cc1	1%	-3%
CC1(c2ccccc2)NC(=O)N(CC(=O)NC(=O)NC2CCCC2)C1=O (stereo unspecified)	-6%	9%
CCOC(=O)C(CC)Sc1nnc2[nH]c(=O)cc(C)n12 (stereo unspecified)	5%	-1%
Cc1cc(C)c(S(=O)(=O)n2cnc(C)c2)c(C)c1	-2%	1%
O=C(NCc1ccccc1Cl)c1cc2cccc3c2n1CCS3	?	-3%
COc1ccc(NC(=O)C(=O)NCC(c2cccnc2)N2CCc3ccccc3C2)cc1 (stereo unspecified)	0%	-2%
N#Cc1c(/N=C/c2cc3ccccc3s2)sc2c1CCC2	13µM*	-5%
COc1ccccc1CNc1nc(-c2ccccc2OC)nc2ccccc12	-6%	-1%
C/C(=N/OCO/N=C(\C)c1ccc(F)cc1F)c1ccc(F)cc1F	4%	-1%
CCOC(=O)c1ccc(NC(=O)Nc2cc(C)on2)cc1	16µM*	2%
Cc1cn2c(=O)cc(COc3cccc(NC(=O)c4ccccc4Cl)c3)nc2s1	22%	0%
Cc1ccc(NC(=O)c2ccc(Nc3c([N+](=O)[O-])cc([N+](=O)[O-])cc3[N+](=O)[O-])cc2)cc1	?	-8%
O=S(=O)(c1ccc(Cl)cc1)c1nc(-c2cccc(Br)c2)oc1NCc1ccccc1	13µM*	-11%
Cc1ccccc1NC(=O)COC(=O)c1ccc(CSc2ccc(Cl)cc2)cc1	10µM*	3%
O=C(CN1CCCC1)N/N=C/c1ccc(-c2cccc(Cl)c2)o1	-10%	-12%
O=C(c1ccc2c(c1)N(Cc1cccc(Cl)c1)C(=O)c1ccccc1S2(=O)=O)N1CCCCCC1	7%	-3%
CC(=O)Nc1ccc(S(=O)(=O)NCC(=O)OCC(=O)c2cc(C)n(-c3ccc4c(c3)OCO4)c2C)cc1	?	-4%
CC(C)(C)Nc1oc(-c2ccccc2)nc1-c1cccc2ccccc12	-10%	4%
Cc1ccc(S(=O)(=O)NC2c3cccc4cccc(c34)C2Sc2nncn2C)cc1 (stereo unspecified)	-8%	2%
CN1CCN(c2ncc3nc(-c4cn(C)c5ccccc45)c(=O)n(Cc4cccs4)c3n2)CC1	0%	-2%
Cc1cc(C)nc(N/N=C/c2ccccc2OCc2ccc([N+](=O)[O-])cc2)n1	-16%	-4%
SMILES	Cruzain noTriton	Cruzain inh Det
c1ccc(C2CC(c3ccccc3)n3c(nc4ccccc43)N2)cc1 (stereo unspecified)	13µM*	1%
O=C(COC(=O)CCOc1ccccc1)Nc1ccc(Cl)cn1	-2%	-5%
CC(=O)c1ccc(N2CCN(C(=O)C3CCN(S(=O)(=O)c4c(C)noc4/C=C/c4ccccc4F)CC3)CC2)cc1	-12%	-4%
CCN(CC)c1ccc(/C=C(/C#N)c2nc3ccc(C)cc3[nH]2)c(OC(C)C)c1	25µM*	2%
CCNC(=O)[C@H]1O[C@@H](n2cnc3c(N)nc(NCCc4ccc(CCC(=O)O)cc4)nc32)[C@H](O)[C@H]1O	6%	2%
Cc1cccc(-c2nnc(C3CCN(S(=O)(=O)c4cccc(Cl)c4)CC3)o2)c1	1%	-20%
Cc1cc(C)c(-c2cc(NC(=O)COC(=O)c3ccc(C#N)cc3)n(-c3ccccc3)n2)cc1C	16µM*	-6%
Cc1ccc2ncc(C(=O)c3ccc(C)c(C)c3)c(S(=O)(=O)c3ccc(F)cc3)c2c1	?	-6%
CCOc1ccccc1Nc1nnc(SC(C)C(=O)Nc2nc(-c3ccccc3)cs2)s1 (stereo unspecified)	7.9µM*	-5%
COC(=O)c1ccccc1NC(=O)CCCn1nc(C)c2sc3ccccc3c2c1=O	-9%	-3%
CCOC(=O)c1c(NC(=O)C2c3ccccc3Oc3ccccc32)sc(C)c1C	?	-4%
COc1ccccc1CCNC(=O)c1ccc2c(c1)c(C)c(C)n2Cc1ccc(Cl)cc1	13µM*	3%
O=c1oc2ccccc2cc1-c1csc(Cc2nc(-c3ccc(Cl)cc3)cs2)n1	10µM*	-2%
Cc1cc(-c2csc(NC(=O)c3ccc(C#N)cc3)n2)c(C)n1Cc1ccccc1	10µM*	-1%
